Measurements reported in the supplement of paper PMC11417369.
± gives the standard deviation of the averaged measurements. In all, about 25,000 sequences were measured (“ln(normalized median fluorescence intensity)”: median about 8.6, highest 2% from about 10 on). Shown is part of a subset that was picked to be rich in the highest values.

The sequences below were run on PfAP2-EXP AP2 domain (GST-tagged) (assay: gcPBM binding intensity (ln(normalized median fluorescence intensity)); higher = stronger DNA binding).
Outline: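 GST-tagged P. falciparum DNA-binding domains, expressed in E. coli (about 25 μg on average), were applied for 1 h to an Agilent 4 × 180k array of primer-extended double-stranded 36-bp intergenic genomic probes plus negative controls. The binding buffer was 1× PBS with 1% milk, 0.2 mg/ml BSA, 0.5% salmon testes DNA and 0.03% Triton X-100. Bound protein was detected with Alexa488 anti-GST antibody and scanned at 488 nm. Binding intensity is the highest Masliner-normalised natural-log median intensity across replicate spots of either probe orientation.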

Row | Sequence | gcPBM binding intensity (ln)
1 | AAAAAAGAAAAAAAGTGTACAATATTTATTACATAT [XGTACX_site2277] | 8.08 ± 0.028
2 | TCCTTTTTTTTTTATGCACACACAATTATACATTCC [CACACA_site9287] | 9.06 ± 0.4
3 | ATATATATATATATGTGTACATATATTAAGATATAT [XGTACX_site1065] | 10 ± 0.3
4 | TTTAAGATTTTGTAATGTACATATATACATATATAT [XGTACX_site399] | 8.45 ± 0.33
5 | ATTAAATACTTCGATTGTACAATTTTTTTTTTTTTT [XGTACX_site832] | 8.59 ± 0.59
6 | AATAAATAAGCAACATGTACATACAAATATATACAT [XGTACX_site8529] | 8.48 ± 0.35
7 | AGGATACACAGACACACACACATATATATATATATA [CACACA_site907] | 10 ± 0.45
8 | ATAACACAAAATTGTTGTACACGTGTTAATAAGTGA [XGTACX_site4452] | 9.12 ± 0.33
9 | TATAGAAAATTTATATGTACATATATATATATATAT [XGTACX_site4451] | 10.1 ± 0.44
10 | TTTATTAATTTATAGTGTACATATTAATAATATATT [XGTACX_site7949] | 8.35 ± 0.2
11 | TAAATATATATTATATGTACTTATATATATATATAT [XGTACX_site4448] | 9.85 ± 0.3
12 | TAAGGAAAAAGAAAAAGTACATTATATAATAAATAG [XGTACX_site3282] | 8.71 ± 0.46
13 | AGAAAAAAGAGGGATACACACAAACATATATTTATA [CACACA_site7122] | 8.81 ± 0.29
14 | ATATATATATATATATGGTAAAGTAAAAGGAAATAC [XGTACX_negctrl_site45] | 10.3 ± 0.3
15 | ATGTACTATAGGCACACACACTCACATATATATATA [CACACA_site5745] | 9.96 ± 0.22
16 | ATATTATCATTTTTTTTAATGGAAAAAAAAAAAAAA [CACACA_negctrl_site1298] | 8.2 ± 0.61
17 | ATATATATATATATATGTACATATGTTAATCTGCAT [XGTACX_site1068] | 10.2 ± 0.31
18 | TGAACTTACTTGGACATACACACATATATATATATA [CACACA_site2977] | 10.2 ± 0.27
19 | GTATATATGTATATATGTACATATATATAATATATT [XGTACX_site56] | 8.5 ± 0.16
20 | AAAAATTAGAAACACACACACATATATATATATATT [CACACA_site1042] | 8.71 ± 0.22
21 | AGTGAAATTTTAGTCACACAGTTTTATCTTTAAGAA [CACACA_site5202] | 8.12 ± 0.52
22 | TTGTGTACATATTAAGTGCATATATATATATATATA | 10.4 ± 0.33

Row | Sequence | gcPBM binding intensity (ln)
23 | TATATATATACTTAATGTACATATATATATATATAT [XGTACX_site3102] | 10.3 ± 0.2
24 | TGTAGATAAAATAAACGTACGTATTGATTTTTTTCA [XGTACX_site1610] | 8.26 ± 0.41
25 | ATATACAGAAAAAATTAAAATAAATATGCAAAACAA [CACACA_negctrl_site704] | 8.86 ± 0.32
26 | TTCTAATATTTTTGCACACTAAACAATAAATTTCCT [CACACA_site3944] | 8.885 ± 0.078
27 | TAAGGTAGTTCTGTATCACACACATATATATATATA [CACACA_site8693] | 10.1 ± 0.26
28 | TCATAAATATGAAAAAGTACAAAGGTAGATTTTGAA [XGTACX_site4535] | 8.48 ± 0.3
29 | ATTTTTTCATATTCTACACACGTGAACAAATGTGTC [CACACA_site3007] | 8.69 ± 0.36
30 | GTATTTTTTTTAATATGTACATATAAAATATTTTAT [XGTACX_site8329] | 8.96 ± 0.31
31 | TATATAAAAATCAATTGTACTTTTTTTTTTTTTTTT [XGTACX_site7327] | 8.52 ± 0.16
32 | TAAAAAGGAAAACACACACACACATATATATATATA [CACACA_site3588] | 10.2 ± 0.16
33 | TTGGTATAAAATTATAGTACATAAGGTAAATATAAA [XGTACX_site4698] | 8.56 ± 0.33
34 | GAAGGAATATACAATTGTACTTGGCAAAAAAAAAAA [XGTACX_site1884] | 8.74 ± 0.67
35 | GATTCTTCACCGTACTCACACATATATATATATATA [CACACA_site5665] | 10.2 ± 0.52
36 | ATATATATATATATATGTACTTAAAAAATATATACA [XGTACX_site8952] | 10.2 ± 0.53
37 | AATAATAAAAAAAGTGCACACACATAATATATATAT [CACACA_site9100] | 9.47 ± 0.099
38 | AAATTTATAAATTAAAGTACATATTTCTTGAATATT [XGTACX_site859] | 8.34 ± 0.48
39 | AAAAAAATGAAACACACACACACATATATATATATA [CACACA_site1043] | 10.1 ± 0.26
40 | ATTATAAGAAGGGGGGGTACATAAATATAAATGTAT [XGTACX_site5624] | 10.4 ± 0.2
41 | GTTAATATTTTTGGGGGTACTTAAAAAAAAAAAAAA [XGTACX_site1477] | 9.35 ± 0.26
42 | TAGAAATATATTTATTGTACATTGTATATATTATAT [XGTACX_site7584] | 8.35 ± 0.48
43 | TTTTAATTAAAACACACACACACATATATATATATA [CACACA_site2291] | 10.2 ± 0.23
44 | TATACACCCGGACACACACACATATATATATATATA [CACACA_site5030] | 10.1 ± 0.54

Row | Sequence | gcPBM binding intensity (ln)
45 | TTGTTGATTGTTATTTATCATTAGATGTAAAATATG [CACACA_negctrl_site927] | 8.39 ± 0.3
46 | AATTAATGGTTAAAGGTGCACAATACATATATTACA [GTGCAC_site9943] | 9.57 ± 0.45
47 | TATATATGTTTTTATGTACACACTTTTAACCTAAGA [CACACA_site1149] | 8.71 ± 0.36
48 | TATATATATATATATACACACATACATATATATATT [CACACA_site8185] | 10.1 ± 0.4
49 | TAGCGTACATTTCATTGTAATCATAAAAAATAAAGA [CACACA_negctrl_site447] | 8.56 ± 0.49
50 | TAAGAAAAATATATATGTACACATATATATATATAT [XGTACX_site8542] | 9.97 ± 0.57
51 | TATATATATATATATAGTACACATATCACATAAATG [XGTACX_site6379] | 10.2 ± 0.23
52 | TGGTATATAAAACACACACACATATGTATTTATATA [CACACA_site4665] | 8.54 ± 0.38
53 | ATATTTTAATTATAAAGTACATAAAAATATATAAAC [XGTACX_site6705] | 8.58 ± 0.3
54 | TGTTAATTAAAGGACTGTACACTAATAATTCTATAA [XGTACX_site5195] | 8.5 ± 0.34
55 | AATATATAAATATTGTGTACTTATTTTTTTATATGT [XGTACX_site4377] | 8.49 ± 0.18
56 | TTTCATTAATCTAATAGTACAGAAAATTGAGAAAAA [XGTACX_site8395] | 8.72 ± 0.34
57 | GTATAAAAGTTATATACACACAACAGAATTACATAT [CACACA_site6212] | 8.68 ± 0.49
58 | AATACATACGGACACACACACACATATATATATATA [CACACA_site5884] | 10.3 ± 0.17
59 | TTAGGCAAGGCGGGGGGTACGTTTTTATATAATTAT [XGTACX_site8029] | 10.7 ± 0.18
60 | ATTTATTGACTATTTACACACATATTTATTATAATA [CACACA_site1624] | 8.9 ± 0.52
61 | TAAAAGTTCACCTGTACACACATATAAATATGTACA [CACACA_site6901] | 8.47 ± 0.33
62 | TATTTATTCTCCAACACACACACATATATATATATA [CACACA_site2894] | 10.1 ± 0.43
63 | ATCATGTTATATACATGTACATATATATATATATAA [XGTACX_site609] | 8.51 ± 0.4
64 | AAGACAAAACAAAGAAGTACATATATATATATATAT [XGTACX_site4067] | 10.3 ± 0.4
